# Reference: PubChem BioAssay
# Several values for one entry are separate records, joined by “and”; a condition that tells them apart may be missing. Identical values can stand only once. Records with an inconclusive call do not appear. Activity calls are given as the source filed them.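 How the source made its calls, unless noted: active means normalized viability below 100% at a tested concentration; inactive means the rest.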
# Tests used:
# [1] = viability loss in pontine glioma line – cell-based, JHH-DIPG-1, MIPE4.0, CellTiter-Glo, qHTS, dose response (AID 1347062; cut-off not given, nearly all actives have AC50 up to about 27 µM;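 on AC50: cells exposed to compound for two days before readout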); conditions: JHH-DIPG-1 viability, CellTiter-Glo ATP luminescence
# [2] = viability loss in pontine glioma line – cell-based, SU-DIPG-XIII, MIPE5.0, CellTiter-Glo, qHTS, dose response (AID 1347064; cut-off not given, nearly all actives have AC50 up to about 23 µM;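 on AC50: cells exposed to compound for 48 hours before the viability read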); conditions: CellTiter-Glo ATP luminescence
# [3] = growth inhibition of DIPG cells – cell-based, MIPE4.0 library, CellTiter-Glo luminescence, qHTS (AID 1347066; cut-off not given, nearly all actives have AC50 up to about 30 µM;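 further: cells exposed to compound for 48 hours before readout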); conditions: SU-DIPG-VI viability, CellTiter-Glo ATP luminescence
# [4] = JHH-DIPG-1 glioma cell viability, MIPE5.0 library, CellTiter-Glo luminescence, qHTS (AID 1347067; cut-off not given, nearly all actives have AC50 up to about 26 µM;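 further: cells exposed to compound for 48 hours before readout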); conditions: JHH-DIPG-1 glioma viability, CellTiter-Glo ATP luminescence
# [5] = growth inhibition of DIPG cells – cell-based, MIPE5.0 library, qHTS (AID 1347068; cut-off not given, nearly all actives have IC50 up to about 30 µM;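 on IC50: cells exposed to compound for 48 hours before viability readout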); conditions: SU-DIPG-XXV viability
# [6] = viability loss with induced miR-34 in A549 – imaging, A549 dox-inducible miR-34, nuclei and caspase counts, primary screen (AID 1347080;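 active means compounds whose cell count with miR-34 switched on is under 0.7 times the count with it off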); conditions: A549 miR-34 inducible, Hoechst nuclei count, 48 h
# [7] = MELAS cybrid and Rieske KO viability enhancers – cell-based, MELAS cybrids, Rieske KO mouse fibroblasts, CellTiter-Glo, primary screen (AID 1508586;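 active means mean z-score across replicates of 1.96 or higher in either the MELAS or the Rieske mutant cell line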;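 further: z relative to plate mean and SD of compound and empty wells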); conditions: low glucose
# [8] = viability loss in pontine glioma line – cell-based, SU-DIPG-IV, MIPE4.0, CellTiter-Glo, qHTS, dose response (AID 1347063; cut-off not given, nearly all actives have AC50 up to about 30 µM;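 further: compound exposure lasted 48 hours before the viability readout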); conditions: CellTiter-Glo ATP luminescence
# [9] = viability loss in pontine glioma line – cell-based, SU-DIPG-XXV, MIPE5.0, CellTiter-Glo, qHTS, dose response (AID 1347065; cut-off not given, nearly all actives have AC50 up to about 26 µM;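 further: cells exposed to compound for 48 hours before ATP readout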); conditions: CellTiter-Glo ATP luminescence
# [10] = drug combination growth inhibition, ovarian cancer – cell-based, oncology-focused library, rucaparib conditional, profiling panel (AID 1508598); conditions: patient-derived ovarian cancer cells, CellTiter-Glo viability, 144 h, stronger effect = lower value
# [11] = stronger effect = lower value, cell number ratio, induced over uninduced
# [12] = measured here: relative caspase fold change +Dox/-Dox
# [13] = measured here: total cells with miR-34 induction, stronger effect = lower value
# [14] = measured here: total cells without miR-34 induction
# [15] = MELAS cybrid survival, CellTiter-Glo 48 h, stronger effect = higher value
# [16] = Rieske KO mouse fibroblast survival, CellTiter-Glo 72 h
structure (smiles),measurement,setting,value
Cc1ccc(-n2[nH]c(C)c(N=Nc3cccc(-c4cccc(C(=O)O)c4)c3O)c2=O)cc1C,outcome,[1],inactive
same,outcome,[2],inactive
same,AC50,[3],10.5 µM (active)
same,outcome,[4],inactive
same,outcome,[5],inactive
same,fold change,[6]; [11],0.913 (inactive)
same,fold change,[6]; [12],1.1
same,cell count,[6]; [13],6690
same,cell count,[6]; [14],7330
same,z-score,[7]; [15],-0.18 (inactive)
same,z-score,[7]; [16],-0.0982
NC[C@@H]1O[C@H](O[C@H]2[C@@H](O)[C@H](O[C@@H]3[C@@H](O)[C@H](N)C[C@H](N)[C@H]3O[C@H]3O[C@H](CN)[C@@H](O)[C@H](O)[C@H]3N)O[C@@H]2CO)[C@H](N)[C@@H](O)[C@@H]1O,outcome,[1],inactive
same,outcome,[8],inactive
same,outcome,[3],inactive
same,fold change,[6]; [11],0.891 (inactive) and 0.964 (inactive)
same,fold change,[6]; [12],0.356 and 1.26
same,cell count,[6]; [13],8260 and 10600
same,cell count,[6]; [14],9270 and 11000
same,z-score,[7]; [15],-0.364 (inactive) and -0.26 (inactive)
same,z-score,[7]; [16],-0.155 and -1.25
COCCOC(=O)C1=C(C)NC2=C(C(=O)CC(c3ccccc3OC)C2)C1c1cccc(O)c1 (stereo unspecified),outcome,[1],inactive
same,outcome,[3],inactive
same,outcome,[5],inactive
NS(=O)(=O)c1ccc(Nc2nc(OCC3CCCCC3)c3[nH]cnc3n2)cc1,outcome,[1],inactive
same,outcome,[5],inactive
CON(C)C(=O)N1N=C(c2cc(F)ccc2F)S[C@]1(CCCN)c1ccccc1,outcome,[8],inactive
same,outcome,[3],inactive
COc1ccc2c(c1OC)C(=O)OC2[C@H]1c2c(cc3c(c2OC)OCO3)CCN1C (stereo partly specified),AC50,[1],1.87 µM (active)
COc1c(Cl)cc2c([nH]c3cnccc32)c1NC(=O)c1cccnc1C,AC50,[8],2.96 µM (active)
COC[C@H](c1ccc(C(F)(F)F)cc1)N1CCN(C2(C)CCN(C(=O)c3c(C)ncnc3C)CC2)C[C@H]1C,AC50,[8],11.8 µM (active)
same,outcome,[3],inactive
Cc1ccc(S(=O)(=O)N[C@@H](Cc2ccccc2)C(=O)CCl)cc1,AC50,[8],18.7 µM (active)
same,AC50,[9],18.6 µM (active)
same,AC50,[3],20.9 µM (active)
same,AC50,[4],23.5 µM (active)
same,fold change,[6]; [11],1.17 (inactive) and 1.22 (inactive)
same,fold change,[6]; [12],0.738 and 0.849
same,cell count,[6]; [13],1870 and 962
same,cell count,[6]; [14],1600 and 786
CC(C)(C)Cn1c(N)nc2ccc(-c3[nH]c(C(C)(C)C)nc3-c3ccc(F)cc3)nc21,AC50,[8],26.4 µM (active)
same,AC50,[9],26.3 µM (active)
same,AC50,[3],20.9 µM (active)
same,AC50,[4],20.9 µM (active)
same,fold change,[6]; [11],0.962 (inactive)
same,fold change,[6]; [12],0.864
same,cell count,[6]; [13],5480
same,cell count,[6]; [14],5700
same,z-score,[7]; [15],-0.234 (inactive)
same,z-score,[7]; [16],0.553
same,viability,"[10]; at 0.000305 µM, OCI-C5x cells, with rucaparib 10 µM, 100% = cells with rucaparib alone",114% (inactive)
same,viability,"[10]; at 0.000305 µM, OCI-C5x cells, without rucaparib",115% (inactive)
same,viability,"[10]; at 0.000305 µM, OCI-P5x cells, with rucaparib 20 µM, 100% = cells with rucaparib alone",99.8% (active)
same,viability,"[10]; at 0.000305 µM, OCI-P5x cells, without rucaparib",104% (inactive)
same,viability,"[10]; at 0.00122 µM, OCI-C5x cells, with rucaparib 10 µM, 100% = cells with rucaparib alone",112% (inactive)
same,viability,"[10]; at 0.00122 µM, OCI-C5x cells, without rucaparib",110% (inactive)
same,viability,"[10]; at 0.00122 µM, OCI-P5x cells, with rucaparib 20 µM, 100% = cells with rucaparib alone",101% (inactive)
same,viability,"[10]; at 0.00122 µM, OCI-P5x cells, without rucaparib",107% (inactive)
same,viability,"[10]; at 0.00488 µM, OCI-C5x cells, with rucaparib 10 µM, 100% = cells with rucaparib alone",110% (inactive)
same,viability,"[10]; at 0.00488 µM, OCI-C5x cells, without rucaparib",121% (inactive)
same,viability,"[10]; at 0.00488 µM, OCI-P5x cells, with rucaparib 20 µM, 100% = cells with rucaparib alone",108% (inactive)
same,viability,"[10]; at 0.00488 µM, OCI-P5x cells, without rucaparib",110% (inactive)
same,viability,"[10]; at 0.0195 µM, OCI-C5x cells, with rucaparib 10 µM, 100% = cells with rucaparib alone",103% (inactive)
same,viability,"[10]; at 0.0195 µM, OCI-C5x cells, without rucaparib",112% (inactive)
same,viability,"[10]; at 0.0195 µM, OCI-P5x cells, with rucaparib 20 µM, 100% = cells with rucaparib alone",103% (inactive)
same,viability,"[10]; at 0.0195 µM, OCI-P5x cells, without rucaparib",107% (inactive)
same,viability,"[10]; at 0.0781 µM, OCI-C5x cells, with rucaparib 10 µM, 100% = cells with rucaparib alone",96.9% (active)
same,viability,"[10]; at 0.0781 µM, OCI-C5x cells, without rucaparib",117% (inactive)
same,viability,"[10]; at 0.0781 µM, OCI-P5x cells, with rucaparib 20 µM, 100% = cells with rucaparib alone",101% (inactive)
same,viability,"[10]; at 0.0781 µM, OCI-P5x cells, without rucaparib",109% (inactive)
same,viability,"[10]; at 0.313 µM, OCI-C5x cells, with rucaparib 10 µM, 100% = cells with rucaparib alone",94.5% (active)
same,viability,"[10]; at 0.313 µM, OCI-C5x cells, without rucaparib",121% (inactive)
same,viability,"[10]; at 0.313 µM, OCI-P5x cells, with rucaparib 20 µM, 100% = cells with rucaparib alone",103% (inactive)
same,viability,"[10]; at 0.313 µM, OCI-P5x cells, without rucaparib",105% (inactive)
same,viability,"[10]; at 1.25 µM, OCI-C5x cells, with rucaparib 10 µM, 100% = cells with rucaparib alone",108% (inactive)
same,viability,"[10]; at 1.25 µM, OCI-C5x cells, without rucaparib",140% (inactive)
same,viability,"[10]; at 1.25 µM, OCI-P5x cells, with rucaparib 20 µM, 100% = cells with rucaparib alone",99.8% (active)
same,viability,"[10]; at 1.25 µM, OCI-P5x cells, without rucaparib",104% (inactive)
same,viability,"[10]; at 5 µM, OCI-C5x cells, with rucaparib 10 µM, 100% = cells with rucaparib alone",175% (inactive)
same,viability,"[10]; at 5 µM, OCI-C5x cells, without rucaparib",175% (inactive)
same,viability,"[10]; at 5 µM, OCI-P5x cells, with rucaparib 20 µM, 100% = cells with rucaparib alone",90.5% (active)
same,viability,"[10]; at 5 µM, OCI-P5x cells, without rucaparib",92.5% (active)
O=C1NC(=O)/C(=C/c2ccc(-c3ccc(F)cc3O)o2)S1,outcome,[1],inactive
same,outcome,[4],inactive
same,fold change,[6]; [11],1.04 (inactive) and 0.983 (inactive)
same,fold change,[6]; [12],2.12 and 0.302
same,cell count,[6]; [13],6690 and 5950
same,cell count,[6]; [14],6460 and 6050
N#Cc1ccc(Oc2ccc3c(c2)COB3O)cc1,outcome,[8],inactive
same,outcome,[2],inactive
same,outcome,[9],inactive
same,outcome,[3],inactive
same,outcome,[5],inactive
CC(C)NC(=O)COc1cccc(-c2nc(Nc3ccc4[nH]ncc4c3)c3ccccc3n2)c1,AC50,[2],5.9 µM (active)
same,AC50,[9],5.25 µM (active)
C[C@@H]1CCNC(=O)c2cc3ccc(C(=O)Nc4nc5ccccc5n4CCCN(C)C)cc3n21,outcome,[2],inactive
COCCCc1sc(-c2ccccc2)nc1C(=O)Nc1ccccc1-c1nc2cc(CN3CCCC3)cnc2s1,AC50,[2],9.1 µM (active)
same,AC50,[9],12.9 µM (active)
CO/N=C(/C(=O)N[C@@H]1C(=O)N2C(C(=O)O)=C(CSC(=O)c3ccco3)CS[C@H]12)c1csc(N)n1,AC50,[8],23.5 µM (active)
C[C@H](Cc1ccc(O)c(O)c1)[C@@H](C)Cc1ccc(O)c(O)c1,AC50,[8],16.6 µM (active)
same,AC50,[2],18.6 µM (active)
same,AC50,[3],23.5 µM (active)
same,outcome,[5],inactive
same,fold change,[6]; [11],1.02 (inactive)
same,fold change,[6]; [12],0.821
same,cell count,[6]; [13],8920
same,cell count,[6]; [14],8770
COc1cc(N2CCC(C(N)=O)CC2)ccc1Nc1nc(N)c(Cl)c(Nc2ccccc2S(=O)(=O)C(C)C)n1,AC50,[8],5.9 µM (active)
CO[C@H]1C[C@@H]2CC[C@@H](C)[C@@](O)(O2)C(=O)C(=O)N2CCCC[C@H]2C(=O)O[C@H]([C@H](C)C[C@@H]2CC[C@@H](OCCO)[C@H](OC)C2)CC(=O)[C@H](C)/C=C(/C)[C@@H](O)[C@@H](OC)C(=O)[C@H](C)C[C@H](C)/C=C\C=CC=C1C,AC50,[8],8.33 µM (active)
same,AC50,[9],23.5 µM (active)
same,AC50,[4],29.5 µM (active)
same,IC50,[5],23.5 µM (active)
